Assay results reported in PubChem BioAssay (NCATS).
Records with an inconclusive call do not appear. Entries that show only a call come without a potency. The source made the active and inactive calls. The call rests on the fitted dose curve; in most records, active means well fitted cell-killing curve with a large enough effect; inconclusive means small, poorly fitted or top-dose-only effect, or effect the other way; inactive means flat fitted curve, though single readings scatter.

System: Tov112D
Assay: Primary qHTS to identify gynecologic anti-cancer compounds using libraries of approved drugs and bioactive compounds (AID 1345084); further: nearly all actives have a fitted effect of over 55% in size
Conditions: Gynecologic cancer cell panel viability, ATPlite luminescence, 48 h; series mostly up to 57.5 µM
Outline: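 48 h compound exposure at 37 C, 5% CO2; five-point qHTS. ATPlite luminescence readout of cell ATP.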
Potency means the concentration at half of the fitted maximal effect.

| Compound | Potency | activity change, negative = cytotoxicity |
| --- | --- | --- |
| CC[C@@H](O)C[C@@H]1C(C)=C[C@@H]2CCCC[C@@H]2[C@@]1(C)C(=O)O | inactive | – |
| C/C=C/C=C/C(=O)N1CC[C@]23c4ccccc4N[C@H]4N(C)c5cccc6c5[C@@]42CCN([C@H]6C2OC2(C)C)[C@H]13 (some centres undefined) | inactive | – |
| CC1(C)CC[C@]2(C(=O)OC3OC(CO)C(O)C(O)C3O)CC[C@]3(C)C(=CCC4[C@@]5(C)CC[C@H](OC6OC(C(=O)O)C(O)C(OC7OC(CO)C(O)C(O)C7O)C6O)C(C)(C)C5CC[C@]43C)C2C1 (some centres undefined) | – | 6.25% [at 11.6 µM] (inactive) |
| O=C(O)CC(=O)OC[C@H]1O[C@@H](Oc2ccc3c(c2)OC[C@H]2c4cc5c(cc4O[C@@H]32)OCO5)[C@H](O)[C@@H](O)[C@@H]1O | inactive | – |
| Cc1ccc(C)c(OCCn2cc(C(=O)O)c3ccccc32)c1 | inactive | – |
| COc1ccc(C[C@H](N)C(=O)N[C@@H]2[C@H](O)[C@H](n3cnc4c(N(C)C)ncnc43)O[C@@H]2CO)cc1 | 1.78 µM (active) | – |
| COc1ccc(/C=C/C(=O)O[C@@H]2[C@@H](O)[C@H](C)O[C@@H](O[C@H]3[C@@H]4C=CO[C@@H](O[C@H]5O[C@@H](CO)[C@H](O)[C@@H](O)[C@@H]5O)[C@@H]4[C@@]4(CO)O[C@@H]34)[C@@H]2OC(C)=O)cc1 | inactive | – |
| CC(C)c1cc(C(=O)N2CC[C@H](NC(=O)C3CC3)C2)n[nH]1 | inactive | – |
| CC1CCC2(OC1)OC1CC3C4CC=C5CC(O)CC(O[C@@H]6OC[C@@H](O)[C@H](O)[C@H]6O)C5(C)C4CCC3(C)C1(O)C2C (some centres undefined) | inactive | – |
